Molecules are shown by their SMILES. Values joined by “and” are separate entries in the source; they are usually repeats but may differ in a detail not shown here. Identical values can stand only once. Compounds without any hit were thinned out: in the full panel of roughly 83,000, 20% have a hit.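 Testing used 96-well plates and a 48-hour single-concentration exposure. Example: -40 means 40% of the starting cells died.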 Active and inactive are the calls of the source. The calls were made as follows: active = growth percent below 10; inactive = the rest.

The experiment relates to MDA-MB-468 breast. Put plainly: NCI-60 one-dose screen, 48 h (100 = growth as untreated, 0 = no growth, -100 = all killed). The conditions noted are these: 10 µM unless noted.
For the compound `CC(C)(C)c1cnc(CSc2cnc(NC(=O)C3CCNCC3)s2)o1`, the growth was -43.7% (active). To `O=c1c2ccccc2nc(COc2ccccc2)n1/N=C/C=C/c1ccccc1` belongs 89.1% (inactive); to `N#CCCN1C/C(=C/c2ccccc2)C(=O)/C(=C/c2ccccc2)C1`, 11.7% (inactive). To `O=C(Cc1ccccc1)Nc1cccc(N=Cc2ccccc2O)c1` belongs 104% (inactive). On to `C=C(C[n+]1ccccc1)[C@@H]1CC[C@]2(C(=O)OC)CC[C@]3(C)[C@H](CC[C@@H]4[C@@]5(C)CCC(=O)C(C)(C)[C@@H]5CC[C@]43C)[C@@H]12`, for which the growth is 7.22% (active). To `C#CCOc1cccc(Nc2ncc3ncn(C4CCN(C(=O)CCl)C4)c3n2)c1` (stereo not given) belongs 24.5% [6.25 µM] (inactive); to `COc1cc2nc3cc([N+](=O)[O-])ccc3c(NCCCNCC(C)(C)O)c2cc1OC`, -57.7% (active). The value for `COc1cc(-c2nc3c(c(C)nc4c3nnn4-c3ccccc3)c(=O)o2)cc(OC)c1OC` was 110% (inactive); that for `COc1ccccc1/C=C1\Oc2cc(OCCN3CCC(Cc4ccccc4)CC3)ccc2C1=O` was 76.4% (inactive). With `COc1ccc(/C=C2\SC(=Nc3cc(C)on3)NC2=O)cc1`, the growth is 95.6% (inactive).

Turning to `C=C1C(=O)O[C@H]2[C@H]1CC/C(CNC(=O)c1cc3cc(OC)ccc3[nH]1)=C\CC[C@@]1(C)O[C@@H]21`, the growth is -67.7% (active). The value for `COc1ccc(Cn2cc3c(c2-c2ccccc2)CCc2cnoc2-3)cc1` was 55.2% (inactive); that for `CCS(=O)(=O)OCCO[C@H]1Cc2cc3ccc(=O)oc3cc2OC1(C)C` was 97.9% (inactive); that for `ClC1=NC(Cl)C(Cl)=N/C1=N\c1ncn[nH]1` (stereo not given) was -61.6% (active). The value for `COc1ccc(OC)c(C2OC(c3ccc4ccccc4c3O)=NN2C(C)=O)c1` (stereo not given) was 53.9% (inactive); that for `O=C1/C(=C/c2ccc(F)cc2)CN(C(=O)C(Cl)Cl)C/C1=C\c1ccc(F)cc1` was -47% (active).

In the case of `c1ccc(Sc2ncnc3ccccc23)cc1`, the growth was 50.3% (inactive). To `CC(=O)O[C@@H]1C[C@]2(C(C)C)O[C@@]1(C)[C@@H]1CCC(C)=C1[C@@H]2OC(=O)/C=C/c1ccccc1` belongs 81.5% (inactive). Consider `Cc1cccc(CN(Nc2ccccc2)c2ccccc2)n1`, for which the growth was 94.9% (inactive).

Consider `NC(N)=NC(N)=Nc1cc2ccccc2c2ccccc12`, for which the growth was -14.2% (active). Regarding `CC(C)C[C@H](C(=O)N[C@@H](C)C(N)=O)N1CC=CCN(O)S1(=O)=O`, the growth is 109% [5 µM] (inactive). Regarding `Nc1ncnc2c1ccn2-c1cccc(NC(=O)c2ccc(N3CCOCC3)c(C(F)(F)F)c2)c1`, the growth was 40.3% (inactive). The value for `O=C(Nc1ccc(N2CCOCC2)cc1)Nc1ccc2c(ccn2C(=O)c2cccc(F)c2)c1` was 27.5% (inactive). With `Nc1ccn(C2O[C@H](CO)[C@@H](O)[C@@H]2O)c(=O)n1` (stereo not given in full), the growth is 78.3% (inactive). The value for `COc1ccc(/C=C/C(=O)Nc2ncnc3nc[nH]c23)cc1` was 95.3% (inactive); that for `COc1ccc(N2CCN(S(=O)(=O)c3oc(-c4ccccc4)nc3C#N)CC2)cc1` was 79.6% (inactive); that for `O=C(Nn1c2c(sc1=NCc1ccccc1)C(=O)c1ccccc1C2=O)c1cc2ccc1CCc1ccc(cc1)CC2` was 80% (inactive).

As for `CC1SC(=S)N(c2ccc(Cl)cc2)C1=O` (stereo not given), the growth is 84.9% (inactive) and 90.4% (inactive). Take `O=c1oc2ccc(I)cc2c(=O)n1-c1ccc(I)cc1F`: the growth was -2.07% (active). To `Oc1ccccc1/C=N/Nc1nc(N/N=C/c2ccccc2O)nc(N2CCOCC2)n1` belongs 39.2% (inactive); to `Cc1nc(Nc2cn[nH]c2C(=O)Nc2ccc(CN3CCN(C)CC3)cc2)c2ccsc2n1`, 104% (inactive); to `Cc1ccc(C(CN(C)C)C(=O)c2ccccc2)cc1` (stereo not given), 4.73% (active). On to `CC1=C(C)C(=O)C(Nc2ccccc2)=C(Cl)C1=O`, for which the growth is -76% (active). To `CCc1c(C(=O)N[C@@H]2c3cc(Cl)ccc3CC[C@@H]2O)[nH]c(C)c1C(C)=O` belongs 94.1% (inactive). In the case of `O=S(=O)(NCCCNc1cc(-c2cn(-c3ccccc3)nc2-c2cccc(O)c2)ccn1)c1ccc(Cl)cc1`, the growth was -15.9% (active). Consider `COc1ccc(CNc2nccnn2)cc1`, for which the growth was 88% (inactive). To `CC1(C)CC[C@]23CC[C@]4(C)[C@H](CC[C@@H]5[C@@]6(C)C/C(=C/c7ccncc7)C(=O)C(C)(C)[C@@H]6CC[C@]54C)[C@H]2[C@H]1OC3=O` belongs 58.8% [100 µM] (inactive); to `Cc1ccc(C(C)C)c(OCc2ccc(C(=O)N/N=C/c3cccc(O)c3O)cc2)c1`, 75.7% (inactive); to `O=S(=O)(CC(O)(c1ccccc1)c1ccccc1)CC(O)(c1ccccc1)c1ccccc1`, 77.4% (inactive). `CCOC(=O)C1CN(Cc2ccccc2)C(=O)C1=O` (stereo not given): the growth is 106% (inactive).

Values taken from PubChem BioAssay (NCI).
